The supplement of paper PMC10849652
About 7,900 targets were measured; listed, in parts, are those with a hit and a random draw of the rest. About 0.6% of all pairs of compound and target were hits. Unmarked numbers belong to inactive results.

Key:
Assay in all cases: log2 fold change, soluble protein after heating vs DMSO (PISA); higher = thermal stabilisation; K562 cells, 10 uM, 30 min; active = over 0.2 and 3.5 SD of the protein, either way, in both replicates (recomputed)
[1] = compound: CC[C@@H]1C(=O)N(C)c2cnc(Nc3ccc(C(=O)NC4CCN(C)CC4)cc3OC)nc2N1C1CCCC1
In short: (§1)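 Soluble protein was defined as the supernatant after 21,000xg for 90 min. It came from K562 cells at 2×10^6 cells/mL given 10 μM compound for 30 min, heated in aliquots for 3 min across 48°C-58°C, pooled, and extracted in PBS with 0.5% NP-40 at 4°C, and was quantified by TMTpro 16plex LC-MS/MS with equalised channel sums. Thermal stability against control samples, from duplicates, is reported as log2 fold change.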

volasertib = compound: CC[C@@H]1C(=O)N(C)c2cnc(Nc3ccc(C(=O)N[C@H]4CC[C@H](N5CCN(CC6CC6)CC5)CC4)cc3OC)nc2N1C(C)C [volasertib]
In short: as §1

[2] = compound: CC[C@H](C)N1C=C(C2=C(C=C(C=C21)C3=CN=C(C=C3)N4CCNCC4)C(=O)NCC5=C(C=C(NC5=O)C)C)C
In short: as §1

epoxomicin = compound: CC[C@H](C)[C@@H](C(=O)N[C@@H]([C@@H](C)O)C(=O)N[C@@H](CC(C)C)C(=O)[C@]1(CO1)C)NC(=O)[C@H]([C@@H](C)CC)N(C)C(=O)C [epoxomicin]
In short: as §1

[3] = compound: CCn1c(C(=O)N(C2CC2)C2CC2)cc2c3c(ncn3C)c(Nc3cc(C)n(C)n3)nc21
In short: as §1

[4] = compound: CCn1cc(-c2ccnc3[nH]c(-c4cccc(CN(C)C)c4)cc23)c(-c2ccc(NC(=O)N(C)C)cc2)n1
In short: as §1

[5] = compound: CN(C)CC(=O)Nc1ccc2[nH]c(=O)c3ccccc3c2c1
In short: as §1

rosiglitazone = compound: CN(CCOC1=CC=C(C=C1)C[C@H]2C(=O)NC(=O)S2)C3=CC=CC=N3 (racemic) [rosiglitazone]
In short: as §1

[6] = compound: CN1C2=C(C3=C1C(=O)N(N=C3)CC4=CC(=CC=C4)N)SC(=C2)S(=O)C
In short: as §1

[7] = compound: CN1CCC(CNc2ccc3ncc(-c4cccc(OC(F)(F)F)c4)n3n2)CC1
In short: as §1

saracatinib = compound: CN1CCN(CCOc2cc(OC3CCOCC3)c3c(Nc4c(Cl)ccc5c4OCO5)ncnc3c2)CC1 [saracatinib]
In short: as §1

alvocidib = compound: CN1CC[C@H](c2c(O)cc(O)c3c(=O)cc(-c4ccccc4Cl)oc23)[C@H](O)C1 [alvocidib]
In short: as §1

Tubastatin A = compound: CN1CCc2c(c3ccccc3n2Cc2ccc(C(=O)NO)cc2)C1 [Tubastatin A]
In short: as §1

[8] = compound: CNC(=O)C1=CC=CC=C1NC2=NC(=NC=C2Cl)NC3=C(C=C(C=C3)N4CCOCC4)OC
In short: as §1

defactinib = compound: CNC(=O)c1ccc(Nc2ncc(C(F)(F)F)c(NCc3nccnc3N(C)S(C)(=O)=O)n2)cc1 [defactinib]
In short: as §1

rucaparib = compound: CNCc1ccc(-c2[nH]c3cc(F)cc4c3c2CCNC4=O)cc1 [rucaparib]
In short: as §1

[9] = compound: CNc1nc(-c2ccc3c(N)n[nH]c3c2)cc(N2C[C@@H](C(=O)NC3CCCCC3)CC[C@H]2C)n1
In short: as §1

encorafenib = compound: COC(=O)N[C@@H](C)CNc1nccc(-c2cn(C(C)C)nc2-c2cc(Cl)cc(NS(C)(=O)=O)c2F)n1 [encorafenib]
In short: as §1

[10] = compound: COC(=O)[C@H](CCSC)NC(=O)C1=C(C=C(C=C1)NC[C@H](CS)N)C2=CC=CC=C2
In short: as §1

sotrastaurin = compound: CN1CCN(c2nc(C3=C(c4c[nH]c5ccccc45)C(=O)NC3=O)c3ccccc3n2)CC1 [sotrastaurin]
In short: as §1

Sequence of UniProt Q00535 (Q00535 whole entry, looked up): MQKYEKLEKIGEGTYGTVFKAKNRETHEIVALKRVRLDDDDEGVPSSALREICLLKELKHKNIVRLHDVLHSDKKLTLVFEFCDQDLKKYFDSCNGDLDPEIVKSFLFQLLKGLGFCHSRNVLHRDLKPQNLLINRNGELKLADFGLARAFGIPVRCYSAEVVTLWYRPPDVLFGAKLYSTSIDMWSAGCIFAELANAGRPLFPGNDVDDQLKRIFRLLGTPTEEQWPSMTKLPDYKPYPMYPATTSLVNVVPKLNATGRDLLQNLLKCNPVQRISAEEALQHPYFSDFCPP
Sequence of UniProt Q8N163 (Q8N163 whole entry, looked up): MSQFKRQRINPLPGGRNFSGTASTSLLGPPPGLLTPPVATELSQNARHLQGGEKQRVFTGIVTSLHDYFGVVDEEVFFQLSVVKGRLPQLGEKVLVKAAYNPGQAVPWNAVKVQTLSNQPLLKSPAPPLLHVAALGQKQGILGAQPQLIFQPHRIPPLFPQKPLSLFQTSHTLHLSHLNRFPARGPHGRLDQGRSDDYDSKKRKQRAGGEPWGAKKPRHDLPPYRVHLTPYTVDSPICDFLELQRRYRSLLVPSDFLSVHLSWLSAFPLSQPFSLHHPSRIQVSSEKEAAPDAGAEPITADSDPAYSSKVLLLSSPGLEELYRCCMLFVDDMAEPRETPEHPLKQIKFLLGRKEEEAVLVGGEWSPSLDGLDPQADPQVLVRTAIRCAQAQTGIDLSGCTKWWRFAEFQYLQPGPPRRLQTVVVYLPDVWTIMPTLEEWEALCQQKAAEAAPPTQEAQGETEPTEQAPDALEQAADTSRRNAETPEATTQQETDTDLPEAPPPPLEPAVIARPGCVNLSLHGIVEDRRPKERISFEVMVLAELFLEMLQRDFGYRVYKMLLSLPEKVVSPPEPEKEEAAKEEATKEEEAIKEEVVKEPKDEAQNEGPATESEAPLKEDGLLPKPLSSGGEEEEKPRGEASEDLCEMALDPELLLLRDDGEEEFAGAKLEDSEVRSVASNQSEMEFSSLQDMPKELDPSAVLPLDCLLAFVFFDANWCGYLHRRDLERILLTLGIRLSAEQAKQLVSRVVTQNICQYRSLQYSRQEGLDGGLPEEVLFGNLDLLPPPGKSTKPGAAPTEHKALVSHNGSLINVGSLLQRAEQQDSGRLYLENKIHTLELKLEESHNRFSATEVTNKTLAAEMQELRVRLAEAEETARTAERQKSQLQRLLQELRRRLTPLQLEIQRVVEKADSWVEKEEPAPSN
Sequence of UniProt P50750 (P50750 whole entry, looked up): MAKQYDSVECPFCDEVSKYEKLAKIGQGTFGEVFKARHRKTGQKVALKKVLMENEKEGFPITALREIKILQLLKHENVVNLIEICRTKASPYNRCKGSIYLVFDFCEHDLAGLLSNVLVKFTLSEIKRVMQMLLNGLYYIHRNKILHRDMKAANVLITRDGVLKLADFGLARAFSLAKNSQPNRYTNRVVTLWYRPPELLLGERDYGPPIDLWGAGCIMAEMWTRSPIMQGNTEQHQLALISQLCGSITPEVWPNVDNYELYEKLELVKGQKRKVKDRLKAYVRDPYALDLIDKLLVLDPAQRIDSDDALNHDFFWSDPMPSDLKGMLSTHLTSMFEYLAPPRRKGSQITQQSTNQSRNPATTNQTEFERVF
Sequence of UniProt P15954 (P15954 whole entry, looked up): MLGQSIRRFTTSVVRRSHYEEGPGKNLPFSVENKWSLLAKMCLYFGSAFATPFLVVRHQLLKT
Sequence of UniProt P30305 (P30305 whole entry, looked up): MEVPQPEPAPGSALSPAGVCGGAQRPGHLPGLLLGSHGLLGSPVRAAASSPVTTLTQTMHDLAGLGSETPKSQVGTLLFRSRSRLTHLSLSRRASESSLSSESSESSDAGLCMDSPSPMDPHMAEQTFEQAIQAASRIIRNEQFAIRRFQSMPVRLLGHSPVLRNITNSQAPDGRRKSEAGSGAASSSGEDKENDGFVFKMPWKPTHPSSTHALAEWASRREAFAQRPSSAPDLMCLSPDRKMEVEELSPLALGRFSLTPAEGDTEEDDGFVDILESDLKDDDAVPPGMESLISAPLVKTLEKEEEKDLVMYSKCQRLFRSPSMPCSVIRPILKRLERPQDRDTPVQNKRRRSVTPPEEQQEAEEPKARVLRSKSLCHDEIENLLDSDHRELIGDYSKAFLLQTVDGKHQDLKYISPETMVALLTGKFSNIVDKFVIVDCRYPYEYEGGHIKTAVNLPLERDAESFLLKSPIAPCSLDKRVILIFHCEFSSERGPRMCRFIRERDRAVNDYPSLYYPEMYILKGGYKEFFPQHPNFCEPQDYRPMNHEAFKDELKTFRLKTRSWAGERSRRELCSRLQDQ
Sequence of UniProt Q9UHN6 (Q9UHN6 whole entry, looked up): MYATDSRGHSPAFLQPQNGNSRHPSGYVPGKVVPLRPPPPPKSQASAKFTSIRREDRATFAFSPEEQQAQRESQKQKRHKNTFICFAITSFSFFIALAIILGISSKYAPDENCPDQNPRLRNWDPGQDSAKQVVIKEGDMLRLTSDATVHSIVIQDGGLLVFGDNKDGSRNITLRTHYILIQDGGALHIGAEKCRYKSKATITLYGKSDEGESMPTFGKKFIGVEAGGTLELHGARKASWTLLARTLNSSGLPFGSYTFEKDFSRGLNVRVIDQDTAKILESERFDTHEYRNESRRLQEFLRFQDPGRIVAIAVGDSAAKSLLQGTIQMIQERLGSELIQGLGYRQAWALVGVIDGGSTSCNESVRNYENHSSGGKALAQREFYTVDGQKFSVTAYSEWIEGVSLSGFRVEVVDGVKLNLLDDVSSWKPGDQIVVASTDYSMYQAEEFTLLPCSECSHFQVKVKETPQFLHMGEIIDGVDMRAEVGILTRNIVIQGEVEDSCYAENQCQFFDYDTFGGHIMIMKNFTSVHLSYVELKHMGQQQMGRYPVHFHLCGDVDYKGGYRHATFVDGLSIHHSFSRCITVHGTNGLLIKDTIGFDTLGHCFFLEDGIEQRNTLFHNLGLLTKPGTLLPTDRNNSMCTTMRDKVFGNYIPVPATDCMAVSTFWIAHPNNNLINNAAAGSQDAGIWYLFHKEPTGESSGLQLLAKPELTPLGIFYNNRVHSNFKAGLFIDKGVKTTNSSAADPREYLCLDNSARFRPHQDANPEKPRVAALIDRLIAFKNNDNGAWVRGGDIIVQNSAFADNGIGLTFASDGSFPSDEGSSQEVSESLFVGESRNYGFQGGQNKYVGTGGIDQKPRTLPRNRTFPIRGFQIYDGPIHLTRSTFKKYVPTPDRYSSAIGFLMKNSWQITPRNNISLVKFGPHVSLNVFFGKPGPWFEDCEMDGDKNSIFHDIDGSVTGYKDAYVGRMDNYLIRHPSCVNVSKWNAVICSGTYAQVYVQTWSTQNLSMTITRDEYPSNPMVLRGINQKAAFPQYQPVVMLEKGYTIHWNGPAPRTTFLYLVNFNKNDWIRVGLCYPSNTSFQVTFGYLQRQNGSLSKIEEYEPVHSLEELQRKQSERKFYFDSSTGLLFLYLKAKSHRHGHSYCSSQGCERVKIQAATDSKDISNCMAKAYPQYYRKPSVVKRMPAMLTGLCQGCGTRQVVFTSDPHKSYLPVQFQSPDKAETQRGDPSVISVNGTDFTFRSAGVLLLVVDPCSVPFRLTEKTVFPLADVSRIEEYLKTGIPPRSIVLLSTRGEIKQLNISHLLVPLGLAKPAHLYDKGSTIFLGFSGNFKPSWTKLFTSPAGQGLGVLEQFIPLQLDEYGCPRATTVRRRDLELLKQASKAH
Sequence of UniProt Q96CF2 (Q96CF2 whole entry, looked up): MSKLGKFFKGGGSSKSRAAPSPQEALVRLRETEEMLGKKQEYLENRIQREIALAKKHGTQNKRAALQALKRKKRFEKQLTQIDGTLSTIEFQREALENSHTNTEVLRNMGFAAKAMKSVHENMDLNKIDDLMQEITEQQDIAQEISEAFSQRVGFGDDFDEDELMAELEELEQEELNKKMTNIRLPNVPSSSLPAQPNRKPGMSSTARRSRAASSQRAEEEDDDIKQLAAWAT
Sequence of UniProt Q00536 (Q00536 whole entry, looked up): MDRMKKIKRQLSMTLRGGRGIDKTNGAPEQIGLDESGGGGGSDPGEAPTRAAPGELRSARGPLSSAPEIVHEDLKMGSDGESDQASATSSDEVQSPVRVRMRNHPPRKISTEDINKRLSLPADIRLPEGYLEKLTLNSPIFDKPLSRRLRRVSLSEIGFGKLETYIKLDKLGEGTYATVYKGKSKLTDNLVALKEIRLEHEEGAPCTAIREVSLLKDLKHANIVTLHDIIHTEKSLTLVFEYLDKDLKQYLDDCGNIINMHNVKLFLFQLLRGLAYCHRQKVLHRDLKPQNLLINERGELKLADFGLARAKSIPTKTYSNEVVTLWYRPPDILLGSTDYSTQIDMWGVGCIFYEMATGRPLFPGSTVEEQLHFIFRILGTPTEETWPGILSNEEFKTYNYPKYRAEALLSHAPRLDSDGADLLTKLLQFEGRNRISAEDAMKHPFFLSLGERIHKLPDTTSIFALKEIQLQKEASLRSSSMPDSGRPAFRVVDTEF
Sequence of UniProt Q96G23 (Q96G23 whole entry, looked up): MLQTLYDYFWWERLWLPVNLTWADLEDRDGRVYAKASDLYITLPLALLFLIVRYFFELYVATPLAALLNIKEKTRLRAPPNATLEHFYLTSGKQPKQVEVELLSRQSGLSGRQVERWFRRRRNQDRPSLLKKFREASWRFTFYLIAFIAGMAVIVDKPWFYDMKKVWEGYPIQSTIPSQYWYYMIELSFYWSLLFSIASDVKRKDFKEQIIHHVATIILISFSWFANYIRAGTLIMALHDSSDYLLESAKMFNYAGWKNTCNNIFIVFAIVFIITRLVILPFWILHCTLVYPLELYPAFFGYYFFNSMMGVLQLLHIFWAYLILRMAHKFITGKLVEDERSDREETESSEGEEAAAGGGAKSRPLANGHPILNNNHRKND
Sequence of UniProt P05937 (P05937 whole entry, looked up): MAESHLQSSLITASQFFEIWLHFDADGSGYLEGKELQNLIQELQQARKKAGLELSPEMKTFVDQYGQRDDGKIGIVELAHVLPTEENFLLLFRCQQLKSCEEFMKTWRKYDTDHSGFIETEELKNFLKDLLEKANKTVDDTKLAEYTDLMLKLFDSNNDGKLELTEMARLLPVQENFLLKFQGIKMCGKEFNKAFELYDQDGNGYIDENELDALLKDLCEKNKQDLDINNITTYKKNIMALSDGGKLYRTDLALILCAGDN

| Target | log2 fold change [1] | log2 fold change (volasertib) | log2 fold change [2] | log2 fold change (epoxomicin) | log2 fold change [3] | log2 fold change [4] | log2 fold change [5] | log2 fold change (rosiglitazone) | log2 fold change [6] | log2 fold change [7] | log2 fold change (saracatinib) | log2 fold change (alvocidib) | log2 fold change (Tubastatin A) | log2 fold change [8] | log2 fold change (defactinib) | log2 fold change (rucaparib) | log2 fold change [9] | log2 fold change (encorafenib) | log2 fold change [10] | log2 fold change (sotrastaurin) |
| --- | --- | --- | --- | --- | --- | --- | --- | --- | --- | --- | --- | --- | --- | --- | --- | --- | --- | --- | --- | --- |
| CEMIP2 (UniProt Q9UHN6) | -0.209 | -0.364 | -0.142 | 0.058 | -0.184 | -0.088 | -0.049 | 0.003 | 0.032 | 0.123 | -0.104 | -0.055 | -0.005 | 0.032 | 0.017 | 0.046 | -0.026 | -0.1 | 0.029 | – |
| CD151 (UniProt P48509) | 0.277 (active) | 0.157 | -0.068 | 0.041 | -0.011 | -0.058 | 0 | 0.017 | -0.095 | 0.248 | 0.045 | -0.049 | -0.012 | 0.092 | -0.065 | -0.097 | 0.03 | 0.031 | 0.001 | 0.116 |
| CDC42BPB (UniProt Q9Y5S2) | 0.171 | 0.051 | -0.105 | -0.065 | 0.008 | 0.062 | 0.046 | 0.049 | 0.048 | -0.195 | -0.089 | 0.009 | 0.055 | 0.021 | -0.119 | 0.146 | -0.046 | -0.029 | -0.032 | -0.152 |
| C1D (UniProt Q13901) | 0.088 | 0.076 | -0.034 | 0.02 | 0 | -0.021 | -0.127 | -0.008 | – | 0.096 | – | – | 0.079 | 0.001 | 0.042 | -0.005 | – | 0.009 | 0.091 | 0.005 |
| CHMP4C (UniProt Q96CF2) | -0.23 | -0.043 | -0.014 | -0.016 | 0.06 | -0.034 | 0.005 | 0.028 | -0.206 | -0.089 | 0 | 0.02 | -0.009 | -0.173 | -0.047 | -0.032 | -0.138 | -0.097 | 0.007 | 0.042 |
| CALB1 (UniProt P05937) | -0.123 | -0.092 | -0.007 | 0.043 | 0.003 | 0.05 | 0.016 | 0.027 | -0.039 | -0.282 (active) | 0.033 | 0.034 | -0.026 | 0.02 | 0.013 | -0.07 | -0.14 | 0.023 | 0.021 | 0.008 |
| COX7C (UniProt P15954) | 0.035 | -0.163 | -0.114 | 0.203 | -0.01 | 0.095 | -0.058 | -0.025 | -0.026 | -0.052 | 0.026 | – | 0.03 | 0.007 | 0.031 | 0.011 | -0.054 | -0.06 | 0.047 | 0.028 |
| CERS2 (UniProt Q96G23) | -0.148 | -0.133 | 0.011 | 0.03 | -0.004 | -0.001 | 0.001 | 0.088 | 0.007 | -0.46 (active) | 0.012 | -0.018 | -0.056 | -0.121 | -0.001 | 0.002 | -0.048 | 0.017 | 0.03 | -0.033 |
| COPS8 (UniProt Q99627) | -0.018 | 0.043 | 0.032 | -0.047 | 0.008 | 0.013 | 0.033 | 0.041 | 0.011 | 0.113 | -0.013 | -0.071 | -0.025 | -0.039 | -0.03 | -0.015 | 0.018 | 0.011 | -0.021 | -0.052 |
| CTBS (UniProt Q01459) | -0.494 (active) | -0.376 (active) | -0.074 | 0.033 | 0.007 | 0.069 | 0.013 | -0.058 | 0.045 | -0.44 (active) | 0.081 | 0.029 | 0.038 | 0.023 | -0.082 | 0.055 | -0.132 | -0.093 | -0.038 | -0.245 |
| CIT isoform 4 (UniProt O14578) | 0.068 | -0.225 | 0.134 | 0.017 | -0.041 | -0.033 | -0.037 | 0.057 | 0 | -0.033 | -0.044 | 0.001 | 0.074 | 0.054 | -0.034 | -0.202 | -0.055 | -0.025 | -0.001 | -0.033 |
| CDK9 isoform 2 (UniProt P50750) | -0.01 | 0.078 | 0.064 | -0.06 | 0.016 | -0.092 | -0.042 | -0.019 | 0.178 | 0.205 | -0.028 | 0.405 (active) | 0.01 | -0.07 | 0.03 | 0.084 | 0.036 | 0.079 | -0.091 | -0.018 |
| CDK5 (UniProt Q00535) | -0.087 | -0.259 (active) | 0.095 | 0 | 0.004 | -0.039 | 0.002 | 0.041 | -0.014 | 0.025 | -0.008 | 0.142 | -0.013 | 0.029 | 0.143 | 0.05 | 0.006 | 0.049 | -0.042 | 0.094 |
| CDC25B isoform 4 (UniProt P30305) | -0.003 | -0.049 | -0.266 | 0.1 | -0.031 | -0.092 | -0.021 | -0.012 | – | -0.081 | – | -0.031 | – | -0.019 | -0.25 | 0.054 | – | -0.059 | 0.087 | -0.018 |
| CCAR2 isoform 2 (UniProt Q8N163) | -0.08 | -0.343 (active) | 0.031 | -0.018 | -0.057 | -0.025 | 0.044 | 0.047 | 0.003 | -0.145 | -0.102 | -0.254 | 0.122 | -0.083 | -0.42 (active) | -0.106 | 0.031 | -0.011 | 0 | -0.231 |
| CDK16 isoform 2 (UniProt Q00536) | -0.049 | -0.316 | -0.014 | 0.02 | -0.113 | 0.001 | 0.041 | 0.061 | -0.074 | 0.135 | -0.014 | – | 0.014 | 0.027 | 0.236 | 0.278 | -0.102 | 0.016 | -0.146 | 0.246 |
